According to PubChem BioAssay AID794 (The Scripps Research Institute Molecular Screening Center, 2007):
The other results are listed elsewhere or left out. Calls of active or inactive are those of the source. Cut-off read from the data, not from the text of the source: active = inhibition above about 19%; inactive = the rest.

What follows are compounds tested against Focal adhesion kinase 1 (Homo sapiens) (UniProt Q05397) (assay: FAK kinase inhibitors, retest, confirmation, biochemical (AID 794)). Conditions: FAK kinase biochemical inhibition assay; at 7 µM; hits give high values.
Chain of Focal adhesion kinase 1 (Homo sapiens) (Q05397 whole entry, looked up): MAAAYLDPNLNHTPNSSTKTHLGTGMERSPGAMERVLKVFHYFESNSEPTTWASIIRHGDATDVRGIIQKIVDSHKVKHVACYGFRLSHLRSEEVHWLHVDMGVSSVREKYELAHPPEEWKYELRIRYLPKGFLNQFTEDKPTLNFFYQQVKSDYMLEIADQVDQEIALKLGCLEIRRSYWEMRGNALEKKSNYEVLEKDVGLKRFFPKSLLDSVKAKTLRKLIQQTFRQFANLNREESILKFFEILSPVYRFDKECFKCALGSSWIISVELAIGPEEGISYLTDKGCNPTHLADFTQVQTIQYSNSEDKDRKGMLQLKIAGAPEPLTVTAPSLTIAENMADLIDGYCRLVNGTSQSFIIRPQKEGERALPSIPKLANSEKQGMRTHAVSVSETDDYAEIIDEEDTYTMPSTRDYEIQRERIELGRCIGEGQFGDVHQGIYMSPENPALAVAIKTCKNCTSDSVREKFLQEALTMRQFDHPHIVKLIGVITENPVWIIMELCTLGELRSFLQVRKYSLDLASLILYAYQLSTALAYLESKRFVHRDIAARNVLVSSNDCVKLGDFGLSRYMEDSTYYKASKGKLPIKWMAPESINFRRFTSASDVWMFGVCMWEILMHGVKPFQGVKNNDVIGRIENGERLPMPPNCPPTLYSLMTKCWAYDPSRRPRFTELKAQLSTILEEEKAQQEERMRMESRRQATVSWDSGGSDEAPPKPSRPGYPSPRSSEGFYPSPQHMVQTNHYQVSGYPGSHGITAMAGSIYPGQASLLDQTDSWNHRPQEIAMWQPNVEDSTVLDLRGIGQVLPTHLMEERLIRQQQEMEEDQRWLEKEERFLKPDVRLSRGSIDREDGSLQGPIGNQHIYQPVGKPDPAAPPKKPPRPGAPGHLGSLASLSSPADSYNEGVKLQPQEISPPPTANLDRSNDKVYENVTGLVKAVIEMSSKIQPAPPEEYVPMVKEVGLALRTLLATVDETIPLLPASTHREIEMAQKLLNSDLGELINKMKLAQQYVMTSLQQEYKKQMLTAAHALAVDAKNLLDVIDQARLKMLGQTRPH
With Cc1cc(NC(=O)c2cnn3cccnc23)n(-c2ccccc2)n1 the inhibition was 13.6% (inactive).
With O=C(Nc1ccc(-n2ccnc2P(=O)(O)c2ccccc2)cc1)c1ccccc1Br the inhibition was 16.2% (inactive).
For Oc1ccccc1/C=N/n1c(-c2cccs2)n[nH]c1=S, the inhibition was 8.74% (inactive).
With CCc1ccccc1NC(=O)CSc1nnc([C@@H](NC(=O)OC(C)(C)C)C(C)CC)o1 (stereo partly drawn) the inhibition was -1.72% (inactive).
In the case of CCN(CC)S(=O)(=O)c1cc([N+](=O)[O-])ccc1NNC(=O)Nc1ccccc1, the inhibition is reported as 19.2% (active).
In the case of Clc1ccccc1CSc1nnc(-c2ccco2)c(-c2ccco2)n1, the inhibition is reported as 8.81% (inactive).
For Nc1c(-c2ccc(F)cc2)cnc2ncnn12, the inhibition was -3.73% (inactive).
In the case of CC(=O)c1ccc(Cc2ncc(C(F)(F)F)cc2Cl)s1, the inhibition is reported as -0.34% (inactive).
